Source: PubChem (National Center for Advancing Translational Sciences (NCATS))
TSG101-PTAP inh: blocks PTAP/TSG101 interaction to inhibit HIV-1 budding; Fluorescence polarization, FITC-PTAP peptide / Tsg101 binding; AID 493005; 340,000 tested, under 10 active; Potency, µM (highest dose often 115 µM), hits mostly inhibitors; Q99816; active = well fitted inhibition curve with a large enough effect in the main read-out, with a control signal flat, not every such curve was filed as active; inconclusive = small, poorly fitted or top-dose-only effect, or effect the other way, or a change in a side signal; inactive = no such curve, though single readings can be large or run the other way
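Fluorescence polarization binding of Tsg101 binding domain (10 uM final) to FITC-labeled PTAP peptide (50 nM final) in HEPES pH 7.5 buffer with NaCl, Tween 20, EDTA, TCEP. Compounds added before peptide; binding 20 min at RT.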
Akt phos inh: blocks phosphorylation of Akt. Neuro2A IGF-stimulated pAkt S473 HTRF, 20 min; active compounds read low. activity change, % for hits at 50 µM. 360,000 tested, 0.32% active. AID 651550; in the data active = activity change below about -80%; inconclusive = mostly about -51% to -80%
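Neuro2A cells (4,500/well, DMEM with 0.5% FBS) were treated with compound at a single 50 µM final concentration, stimulated with 6 nM IGF for 20 min at 37 °C, and lysed. Phospho-Akt Ser473 was read by HTRF as 665/615 ratio ×10^4.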
S-ASM inh: inhibitors of human secretory acid sphingomyelinase; P17405; Potency, µM (top dose mostly 57.5 µM), actives largely listed as inhibitors; 340,000 tested, 0.006% active; placental ASM, HMU-PC fluorogenic substrate, 60 min
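qHTS format. ASM enzyme prepared from human placenta hydrolyses the fluorogenic substrate HMU-PC0 (9 uM final) over 60 min at 37 °C after a 10 min compound preincubation.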
ALOX12 inh: ALOX12 (human) lipoxygenase inhibition; P18054; purified 12hLO, xylenol orange hydroperoxide absorbance; Potency, µM (highest dose often 108 µM), hits mostly inhibitors; 580,000 tested, 1.1% active
Target sequence (P18054 whole entry, looked up): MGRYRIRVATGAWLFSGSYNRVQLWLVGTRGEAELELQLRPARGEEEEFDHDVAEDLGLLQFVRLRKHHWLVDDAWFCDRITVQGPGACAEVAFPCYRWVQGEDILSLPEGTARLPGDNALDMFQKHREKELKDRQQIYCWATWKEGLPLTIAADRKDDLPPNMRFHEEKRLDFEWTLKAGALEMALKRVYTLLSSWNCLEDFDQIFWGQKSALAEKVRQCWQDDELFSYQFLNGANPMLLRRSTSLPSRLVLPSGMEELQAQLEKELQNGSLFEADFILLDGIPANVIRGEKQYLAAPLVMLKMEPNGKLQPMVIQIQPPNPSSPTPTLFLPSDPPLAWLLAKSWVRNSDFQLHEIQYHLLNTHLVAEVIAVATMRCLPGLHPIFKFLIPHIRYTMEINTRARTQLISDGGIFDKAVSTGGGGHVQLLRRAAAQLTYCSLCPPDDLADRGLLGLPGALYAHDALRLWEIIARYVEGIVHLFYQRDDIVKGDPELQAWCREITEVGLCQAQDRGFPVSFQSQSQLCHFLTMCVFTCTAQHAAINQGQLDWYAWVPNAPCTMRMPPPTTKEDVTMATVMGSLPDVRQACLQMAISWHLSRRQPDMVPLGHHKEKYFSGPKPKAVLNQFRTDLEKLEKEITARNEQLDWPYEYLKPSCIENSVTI
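Purified human 12hLO (150 nM final) in 25 mM Hepes, 0.01% Triton X-100, pH 7.0 was preincubated 15 min at room temperature with compound. Then 40 uM arachidonic acid was added, 30 min. Hydroperoxide was read by Fe-XO absorbance ratio 573/405 nm.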
Vif-A3G inh: blocks the Vif interaction with human APOBEC3G. Potency, µM (titrated, usually from 46.1 µM), actives largely listed as inhibitors. AID 602310. Q9HC16. 410,000 tested, 0.076% active. HeLa A3G-eYFP + Vif (tagged APOBEC3G with the HIV-1 protein that degrades it), YFP fluorescence, overnight; also: nearly all actives have a fitted effect of over 60% in size
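Read-out is eYFP fluorescence (Ex 488/Em 500-530) from Vif-expressing HeLa A3G-eYFP cells; more signal means A3G escaped Vif-mediated degradation. Cells plated overnight, compound pinned in, incubated overnight at 37 deg C.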
Vif-APOBEC3F blk: blocks the Vif interaction with APOBEC3F; HeLa A3F-eYFP + Vif (tagged APOBEC3F with the HIV-1 protein that degrades it), YFP fluorescence increase; 390,000 tested, 0.2% active; AID 602313; Potency, µM (doses to about 46.1 µM); also: nearly all actives have a fitted effect of over 65% in size
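HeLa cells stably expressing Vif plus C-terminally eYFP-tagged A3F were seeded, incubated overnight at 37 deg C, dosed with compound, incubated overnight again at 37 deg C. Yellow fluorescence (Ex 488/Em 500-530) reported blocked Vif-mediated A3F-eYFP degradation.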
Each line names hits and unclear results; the compound was inactive in the other large screens; ! = a repeat was not active. A selection: hits, their analogues and other compounds. The true share with any hit is near 1.4%. Unless noted, calls follow the shape of the dose curve; as a rule, active = well fitted curve in the direction sought with a large enough effect; inconclusive = small, poorly fitted or top-dose-only effect, or another doubt; inactive = no such curve, though single readings can be large; an effect the other way counts as inactive or inconclusive.

CC(C)(C)c1ccc(O)c(O)c1	ALOX12 inh 35µM
O=C(Nc1cccc2ncccc12)c1ccc2c(c1)OCCO2	none
Oc1ccc(CNc2ccccc2)c2cccnc12	none (no result: ALOX12 inh, Vif-APOBEC3F blk)
C/C(=N\Nc1ccc(F)cc1F)c1ccc(Br)s1	ALOX12 inh 32µM
Cc1cc(C(=O)OCC(=O)NC(C)c2ccccc2)c2ccccc2n1 (stereo not drawn)	none (no result: TSG101-PTAP inh, Akt phos inh, S-ASM inh, Vif-A3G inh, Vif-APOBEC3F blk)
COc1ccc(NC(=O)c2nn(C)c(=O)c3ccccc23)cc1OC1CCCC1	none (no result: TSG101-PTAP inh, Akt phos inh, S-ASM inh, Vif-A3G inh, Vif-APOBEC3F blk)
Cc1cccc(NC(=O)c2ccc(COc3ccc(Cl)cc3Cl)o2)n1	Akt phos inh -127.7%, ALOX12 inh inconclusive
Cc1cc2cc(CNC(=S)NCc3ccccc3)ccc2n1C	ALOX12 inh 39.8µM
COc1ccc2cc(CN(Cc3cccnc3)S(=O)(=O)c3ccccc3)c(=O)[nH]c2c1	ALOX12 inh 45µM
CCC(=O)N1Cc2ccccc2CC2(CCN(Cc3ccccn3)CC2)C1	none (no result: TSG101-PTAP inh, Akt phos inh, S-ASM inh, Vif-A3G inh, Vif-APOBEC3F blk)
O=C(O)c1ccc(NC(=S)NC(=O)C(c2ccccc2)c2ccccc2)cc1	ALOX12 inh inconclusive
Cc1c(C(=O)NNC(=O)c2csc(N3CCOCC3)n2)oc2ccc(Br)cc12	ALOX12 inh 39.8µM (no result: TSG101-PTAP inh, S-ASM inh)
O=[N+]([O-])c1ccc(NC(=S)NCCc2ccccc2)cc1	ALOX12 inh 44.7µM
Cc1ccc(O)c(NC2=C(Cl)C(=O)N(Cc3ccccc3)C2=O)c1	ALOX12 inh 5.62µM, Vif-APOBEC3F blk inconclusive
CC(C)N1C(=O)S/C(=C/c2cn(CC#N)c3ccccc23)C1=O	ALOX12 inh 4.47µM (no result: TSG101-PTAP inh, Akt phos inh, S-ASM inh, Vif-A3G inh, Vif-APOBEC3F blk)
CCOc1ccc(NC(=O)Cn2nnc(-c3ccccc3NC(=O)C3CC3)n2)cc1	Akt phos inh -126.1%
c1ccc(-c2nnn(Cc3csc(-c4ccccc4)n3)n2)cc1	none (no result: TSG101-PTAP inh, Akt phos inh, S-ASM inh, Vif-A3G inh, Vif-APOBEC3F blk)
Nc1c(N(Cc2ccco2)C(=O)c2ccc(Cl)cc2)c(=O)[nH]c(=O)n1Cc1ccccc1	none
CC(C)CCNc1nc(-c2ccc(O)c(C(N)=O)c2)cs1	ALOX12 inh 7.9µM (no result: TSG101-PTAP inh, Akt phos inh, S-ASM inh, Vif-A3G inh, Vif-APOBEC3F blk)
COc1ccccc1CNCC(c1ccccc1)c1ccccc1	ALOX12 inh 2.51µM (no result: TSG101-PTAP inh, Akt phos inh, S-ASM inh, Vif-A3G inh, Vif-APOBEC3F blk)
CCOCCCNC(=O)C(NC(=O)c1ccc(CC)cc1)C(C)C (stereo not drawn)	none (no result: TSG101-PTAP inh, Akt phos inh, S-ASM inh, Vif-A3G inh, Vif-APOBEC3F blk)
Cc1nnc(N2C(=O)c3cccc4c([N+](=O)[O-])ccc(c34)C2=O)s1	ALOX12 inh inconclusive, Vif-A3G inh inconclusive, Vif-APOBEC3F blk 28.2µM
CCOC(=O)C1=C(C)N=C2SC(C)C(=O)N2C1c1ccc(OC(C)=O)c(OC)c1 (stereo not drawn)	Akt phos inh -103.9%
CC(CCO)Nc1nc2c(c(=O)n(C)c(=O)n2C)n1Cc1ccc(Cl)c(Cl)c1 (stereo not drawn)	none (no result: TSG101-PTAP inh, Akt phos inh, S-ASM inh, Vif-A3G inh, Vif-APOBEC3F blk)
CCOC(=O)Cc1cc(=O)n2[nH]c(NCc3ccccc3Cl)nc2n1	none (no result: TSG101-PTAP inh, Akt phos inh, S-ASM inh, Vif-A3G inh, Vif-APOBEC3F blk)
Cc1ccc(-c2nc3cc(NC(=O)c4cc(Br)ccc4Cl)ccc3o2)cc1	ALOX12 inh 40µM (no result: TSG101-PTAP inh, Akt phos inh, S-ASM inh, Vif-A3G inh, Vif-APOBEC3F blk)
CN1/C(=C/C=N/n2cnnc2)C(C)(C)c2ccccc21	none
CC1Oc2ccc(NC(=O)c3ccc(Cl)cc3)cc2CN(Cc2cc(F)cc(F)c2)C1=O (stereo not drawn)	none (no result: TSG101-PTAP inh, Akt phos inh, S-ASM inh, Vif-A3G inh, Vif-APOBEC3F blk)
COc1ccc(C(=O)O)cc1NC(=S)NC(=O)C(c1ccccc1)c1ccccc1	ALOX12 inh 35.5µM
COc1ccc2cc(C(=O)N3CCN(c4ccccc4OC)CC3)[nH]c2c1	S-ASM inh inconclusive, ALOX12 inh 15.8µM
CC1Sc2ccc(C(=O)NCc3ccccn3)cc2NC1=O (stereo not drawn)	Vif-APOBEC3F blk 13µM
O=C(Nc1ccccc1)c1cn(-c2ccc3c(c2)OCCO3)nn1	none (no result: TSG101-PTAP inh, Akt phos inh, S-ASM inh, Vif-A3G inh, Vif-APOBEC3F blk)
Oc1ccccc1-c1nc(N2CCCC2)c2ccccc2n1	Akt phos inh -145.1%
CCCCCn1nc(C(=O)Nc2ccc3c(c2)CCC3)c2ccccc2c1=O	none (no result: TSG101-PTAP inh, Akt phos inh, S-ASM inh, Vif-A3G inh, Vif-APOBEC3F blk)
CCCc1cc(=O)oc2cc(OCC(=O)C(C)(C)C)ccc12	none (no result: TSG101-PTAP inh, Akt phos inh, S-ASM inh, Vif-A3G inh, Vif-APOBEC3F blk)
CCN1C(=O)S/C(=C/c2cn(C(C)C)c3ccccc23)C1=O	none (no result: TSG101-PTAP inh, Akt phos inh, S-ASM inh, Vif-A3G inh, Vif-APOBEC3F blk)
Cc1cccc(OCC2(CNCc3cnn(C)c3)C[C@@H](O)[C@@H](O)C2)n1 (stereo partly drawn)	ALOX12 inh 28µM (no result: TSG101-PTAP inh, Akt phos inh, S-ASM inh, Vif-A3G inh, Vif-APOBEC3F blk)
OCCCn1c(C2CCCN2c2nc(-c3ccc(F)cc3)cs2)nc2cc(Cl)c(Cl)cc21 (stereo not drawn)	S-ASM inh inconclusive
Cn1c(=O)c2c(nc(Cl)n2CC(=O)NCc2ccccc2Cl)n(C)c1=O	none (no result: TSG101-PTAP inh, Akt phos inh, S-ASM inh, Vif-A3G inh, Vif-APOBEC3F blk)
COCCCn1c(=S)[nH]c2ncccc2c1=O	Akt phos inh -122.5%, ALOX12 inh inconclusive
CC(=O)Nc1ccc(CN2C(=O)OC3(CCN(C(=O)C(C)C)CC3)C2(C)c2ccccc2)cc1 (stereo not drawn)	none (no result: TSG101-PTAP inh, Akt phos inh, S-ASM inh, Vif-A3G inh, Vif-APOBEC3F blk)
Cc1coc(NC(=O)CSc2nc(-c3ccncc3)cc(C(F)(F)F)c2C#N)n1	Vif-A3G inh inconclusive, Vif-APOBEC3F blk 11.2µM
Cc1c(CC(=O)O)c(=O)oc2cc(OCc3nn[nH]n3)ccc12	Akt phos inh -98%, ALOX12 inh inconclusive
O=c1[nH]c(=O)c2nc(-c3ccc(Cl)cc3)cnc2[nH]1	ALOX12 inh inconclusive
Cc1cc(=O)oc2cc(OCC(=O)N3c4ccccc4CC3C)ccc12 (stereo not drawn)	Vif-A3G inh 4µM
Cc1cccc(OCC(=O)Nc2cccc(-c3nc4ccc(C)cc4o3)c2)c1	none (no result: TSG101-PTAP inh, Akt phos inh, S-ASM inh, Vif-A3G inh, Vif-APOBEC3F blk)
